Screening results as filed in PubChem BioAssay.
Most compounds without a hit are left out; they make up all but 12% or so of the library.
G9a block: G9a (human) methyltransferase inhibition. Q96KQ7. Potency, µM (top dose mostly 102 µM), for the others: top-dose activity, negative = inhibition, usual class: inhibitors. G9a H3K9 monomethylation, AlphaScreen, 2 h. actives 8.8% (n = 350,000); note: % is set by controls: 0 for no effect and ±100 for the full control effect; nearly all actives have a fitted effect of over 75% in size
Target sequence (Q96KQ7 913-1193 limits assumed): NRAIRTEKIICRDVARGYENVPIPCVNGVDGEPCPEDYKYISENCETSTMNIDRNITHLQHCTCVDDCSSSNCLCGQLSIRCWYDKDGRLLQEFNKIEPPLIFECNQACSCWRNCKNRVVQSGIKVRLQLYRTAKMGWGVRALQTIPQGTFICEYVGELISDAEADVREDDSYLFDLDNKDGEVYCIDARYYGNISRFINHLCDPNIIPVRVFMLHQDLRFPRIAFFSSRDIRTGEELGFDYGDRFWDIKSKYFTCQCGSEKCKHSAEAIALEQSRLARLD
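Enzyme 20 nM + cpd, 15 min RT; add b-H3K9 pep 500 nM / SAM 20 uM; 2 h RT; anti-H3K9me1 Ab 0.5 ug/mL + SA donor / anti-rabbit acceptor beads 20 ug/mL each, 10 min; AlphaScreen read.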
L3MBTL1 block: L3MBTL1 (human) inhibition; Q9Y468; AlphaScreen L3MBTL1–H3K9me1 peptide binding; Potency, µM (series often up to 57.1 µM), inactives show at the highest dose activity, negative = inhibition, usual class: inhibitors; actives 0.66% (n = 230,000); AID 485360; note: % is set by controls: 0 for no effect and ±100 for the full control effect; nearly all actives have a fitted effect of over 60% in size
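Read-out is AlphaScreen signal from streptavidin donor and nickel chelate acceptor beads (10 ug/mL final each) bridging L3MBTL1 (50 nM) and biotinylated K9-monomethylated H3(1-15) peptide (75 nM), after 30 min compound exposure at room temperature.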
HP1b chromo inh: HP1-beta chromodomain-methylated histone interaction inhibition; P83916; AlphaScreen HP1-beta / biotin-H3K9me3 peptide binding; Potency, µM (series often up to 114 µM), inactives show at the top dose activity change, negative = inhibition, usual class: inhibitors; actives 0.56% (n = 390,000); AID 540317; note: nearly all actives have a fitted effect of over 70% in size
Target sequence (P83916 whole entry, looked up): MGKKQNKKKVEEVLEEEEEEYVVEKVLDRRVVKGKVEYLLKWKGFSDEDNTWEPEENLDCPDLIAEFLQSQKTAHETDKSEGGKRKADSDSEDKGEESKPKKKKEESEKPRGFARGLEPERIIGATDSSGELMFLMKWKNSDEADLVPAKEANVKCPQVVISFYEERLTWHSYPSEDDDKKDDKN
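Compound inhibition of the preformed complex between 50 nM HP1-beta and 50 nM biotinylated H3K9me3 peptide was read by AlphaScreen. Buffer was PBS pH 7.4 with 0.01% Tween-20. Incubations ran 30 min at room temperature, with 10 ug/mL donor/acceptor beads.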
BAZ2B inh: BAZ2B (human) inhibition; AlphaScreen BAZ2B-H3K14Ac peptide displacement; Potency, µM (highest dose often 114 µM), inactives show at the top dose activity change, negative = inhibition, hits mostly inhibitors; actives 4.4% (n = 360,000); AID 504333; note: % is set by controls: 0 for no effect and ±100 for the full control effect; nearly all actives have a fitted effect of over 60% in size
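Protein-peptide AlphaScreen: BAZ2B 50 nM, b-H3K14Ac 50 nM, 1x PBS pH 7.4 + 0.01% Tween-20. Preincubation 30 min RT; cpd 30 min RT (top 110 uM); beads 20 min RT, light-protected.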
JMJD2A Tudor inh: JMJD2A Tudor domain (human) inhibition | O75164 | AlphaScreen JMJD2A-Tudor / H3K4me3 peptide binding | Potency, µM (series often up to 114 µM), without a hit: at the highest dose activity change, negative = inhibition, usual class: inhibitors | actives 4.4% (n = 390,000); note: % is set by controls: 0 for no effect and ±100 for the full control effect; nearly all actives have a fitted effect of over 50% in size
Sfp inh: inhibitors of Bacillus subtilis Sfp phosphopantetheinyl transferase; AID 1490; Biochemical Sfp PPTase activity, qHTS; actives 3.5% (n = 310,000); Potency, µM, inactives show largest response in the series, negative = inhibition, most hits filed as inhibitors;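 note: the enzyme is Sfp with the accession as filed and its product quenches rhodamine fluorescence; 0% = enzyme reaction without inhibitor and -100% = no enzyme wells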
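Fluorescence-quenching assay: 15 nM Sfp-PPTase preincubated 15 min at room temperature with compound, then 5 uM rhodamine-CoA and 12.5 uM BHQ-2-labelled YbbR peptide added. Fluorescence (ex 525/em 598 nm) read at start and after 30 min; difference gives rate.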
Numbers without * were called inactive; [ ] = dose if it differs, or a comment. Calls come from the whole dose curve; as a rule, active = well fitted curve in the direction sought with a large enough effect; inconclusive = small, poorly fitted or top-dose-only effect, or another doubt; inactive = no such curve, though single readings can be large; an effect the other way counts as inactive or inconclusive. Potency is the fitted concentration of half-maximal effect.

What do the screens show for `O=C(O)c1ccc(S(=O)(=O)N[C@H](Cc2ccccc2)C(=O)O)cc1`?
JMJD2A Tudor inh: 1%; Sfp inh: -1%

Results for COc1cc(OC)c([N+](=O)[O-])cc1/C=N/NC(=O)c1ccncc1 ?
G9a block: inconclusive; L3MBTL1 block: inconclusive; HP1b chromo inh: 21%; BAZ2B inh: -15%; JMJD2A Tudor inh: -18%; Sfp inh: 35µM*

Results for O=C(N/N=C/c1cc(Br)c(Br)o1)c1cccnc1 ?
G9a block: inconclusive; L3MBTL1 block: inconclusive; HP1b chromo inh: -3%; BAZ2B inh: inconclusive; JMJD2A Tudor inh: inconclusive; Sfp inh: 32µM*

Results for CCC1(c2ccc(Cl)cc2)NC(=S)N(c2ccccc2)N1 (stereo not given) ?
G9a block: 13µM*; L3MBTL1 block: -2%; HP1b chromo inh: 23%; BAZ2B inh: -38%; JMJD2A Tudor inh: -30%; Sfp inh: 56µM*

Results for Cc1n[nH]c(=O)c2c(NC(=O)CSc3nc4ccccc4c(=O)n3C(C)C)oc(C)c12 ?
G9a block: 56µM*; HP1b chromo inh: 19%[57 µM]; BAZ2B inh: -35%; JMJD2A Tudor inh: -11%; Sfp inh: 13%

How did O=C(CCCn1c(=S)[nH]c2ccccc2c1=O)N1CCCCC1 do in these assays?
G9a block: inconclusive; L3MBTL1 block: 3%; HP1b chromo inh: 35%; BAZ2B inh: 4%; JMJD2A Tudor inh: 56µM*; Sfp inh: -1%

Results for CCOCCn1ccc2c(OCC(=O)Nc3ccc(C(N)=O)cc3)cccc2c1=O ?
G9a block: 10%[59 µM]; HP1b chromo inh: 7%; BAZ2B inh: -7%; JMJD2A Tudor inh: -4%

What do the screens show for `O=C(OCc1ccccc1)c1ccc(NCc2cc(O)ccc2O)cc1`?
HP1b chromo inh: inconclusive; JMJD2A Tudor inh: 25µM*

How did C#CCN[C@@H]1CCc2ccccc21 do in these assays?
G9a block: -27%[12.7 µM]; Sfp inh: 4%

What do the screens show for `COC[C@H]1O[C@@H](c2c(OC)cc(OC)cc2OC)[C@H](OC)[C@@H](OC)[C@@H]1OC`?
Sfp inh: -5%

What do the screens show for `CCn1c(CNC(=O)c2cccs2)n[nH]c1=S`?
G9a block: inconclusive; L3MBTL1 block: -10%; HP1b chromo inh: inconclusive; BAZ2B inh: 9%; JMJD2A Tudor inh: 8.9µM*; Sfp inh: -3%

How did CC1CCCN(CCCNC(=O)c2cc(Sc3ccc(F)cc3)nc3ccccc23)C1 (stereo not given) do in these assays?
G9a block: -6%[59 µM]; HP1b chromo inh: 11%; BAZ2B inh: -5%; JMJD2A Tudor inh: -19%

How did Oc1ccccc1N=Cc1ccc[nH]1 do in these assays?
G9a block: -11%[12.7 µM]; HP1b chromo inh: 31%; BAZ2B inh: inconclusive; JMJD2A Tudor inh: -10%; Sfp inh: 25µM*

What do the screens show for `Cc1cccc(CSc2nnc(-c3ccccn3)n2N)c1`?
G9a block: 14µM*; L3MBTL1 block: -25%; HP1b chromo inh: 25%; BAZ2B inh: 35µM*; JMJD2A Tudor inh: 50µM*; Sfp inh: -15%

How did O=C(Nc1ccc(Cl)cc1)c1cnn2c1NC(c1ccccc1)=CC2c1ccccc1 (stereo not given) do in these assays?
G9a block: 10µM*; HP1b chromo inh: -7%; BAZ2B inh: -33%; JMJD2A Tudor inh: inconclusive

What do the screens show for `COc1cc(C(CCN2CCCC(C)C2)c2c(OC)cc(OC)c3c(C)cc(=O)oc23)cc(OC)c1OC` (stereo not given)?
HP1b chromo inh: inconclusive; JMJD2A Tudor inh: -19%; Sfp inh: -9%

Results for O=C(N/N=C1/C[C@@H](O)[C@@H](O)[C@@H]2[C@@H]3C(=O)N(Cc4ccc5c(c4)OCO5)C(=O)[C@H]3CC[C@H]12)OCc1ccccc1 ?
Sfp inh: 4%

What do the screens show for `Cc1ccc2occ(C3N[C@H](C(=O)O)CS3)c(=O)c2c1` (stereo not given in full)?
G9a block: 32µM*; L3MBTL1 block: -9%; HP1b chromo inh: inconclusive; BAZ2B inh: inconclusive; JMJD2A Tudor inh: 7.9µM*; Sfp inh: 50µM*

How did COc1cccc(/C=C2\CCc3ccccc3C2=O)c1 do in these assays?
G9a block: 260%; L3MBTL1 block: 59%; HP1b chromo inh: 87%; BAZ2B inh: 50%; JMJD2A Tudor inh: 79%; Sfp inh: -22%

What do the screens show for `NNC(=S)Nc1c(Br)cc(F)cc1Br`?
G9a block: 35µM*; L3MBTL1 block: 3%; HP1b chromo inh: 37%; BAZ2B inh: -6%; JMJD2A Tudor inh: -24%; Sfp inh: 1%

Results for Oc1ccc2ccccc2c1CNc1ccc(Br)cc1 ?
G9a block: 5µM*; HP1b chromo inh: -15%; BAZ2B inh: 40µM*; JMJD2A Tudor inh: inconclusive; Sfp inh: -15%

What do the screens show for `N#C/C(=C/C1=C(N2CCOCC2)C(=C/c2ccc(Cl)cc2)/CC1)C(=O)Nc1ccccc1F`?
HP1b chromo inh: -33%; JMJD2A Tudor inh: -31%

Results for COc1ccccc1-c1nc2ccccc2nc1-c1ccccc1OC ?
G9a block: 7%[59 µM]; L3MBTL1 block: 2%; HP1b chromo inh: 21%; BAZ2B inh: 3%; JMJD2A Tudor inh: -6%; Sfp inh: 15%

Results for CCOC(=O)c1ccc(NS(=O)(=O)c2ccc(Br)s2)cc1 ?
G9a block: 5%[59 µM]; HP1b chromo inh: 38%; BAZ2B inh: 0%; JMJD2A Tudor inh: -12%

Results for Cc1cccc2cc(C(c3nnnn3Cc3ccccc3)N3CCN(c4ccccc4)CC3)c(=O)[nH]c12 (stereo not given) ?
G9a block: inconclusive; HP1b chromo inh: -1%; BAZ2B inh: -34%; JMJD2A Tudor inh: -23%; Sfp inh: -27%

Results for CC(=O)Nc1sc(/C(C#N)=C/c2ccc(Cl)c(Cl)c2)nc1-c1ccc(C)cc1 ?
G9a block: 15%[59 µM]; L3MBTL1 block: 48%; HP1b chromo inh: 63%; BAZ2B inh: 38%; JMJD2A Tudor inh: -3%; Sfp inh: 16µM*

Results for Cc1cc(C(=O)COc2ccc([N+](=O)[O-])cc2)c(C)n1C1CC1 ?
G9a block: -20%; L3MBTL1 block: -20%; HP1b chromo inh: 23%; BAZ2B inh: -15%; JMJD2A Tudor inh: -11%; Sfp inh: -5%
